# Experimental data published in PubChem BioAssay (Tox21).
# Inconclusive results are not listed. Unmarked numbers belong to inactive results. Calls come from the whole dose curve; as a rule, active = well fitted activation curve with a large enough effect in the signal ratio in the repeat runs, with a control signal flat (not every such curve was filed as active); inconclusive = weak or mixed curves; inactive = flat fitted curve, though single readings scatter; the % refers to the signal ratio.
# Assay: qHTS assay for small molecule activators of the heat shock response signaling pathway (AID 743210)
# Settings: HeLa HSE-bla reporter, beta-lactamase ratio, 5 h; series mostly up to 62.6 µM; activation: at the top concentration
# Description: U.S. Tox21 Program National Center for Advancing Translational Sciences [NCATS] NIH Chemical Genomics Center [NCGC] U.S. Environmental Protection Agency [EPA] National Institutes of Environmental Health Sciences [NIEHS] National Toxicology Program [NTP] U.S. Food and Drug Administration [FDA] Tox21 Assay Overview: Various chemicals, environmental and physiological stress conditions may lead to the activation of heat shock response/ unfolded protein response (HSR/UPR). There are three heat shock transcription factors (HSFs) (HSF-1, -2, and -4) mediating transcriptional regulation of the human HSR. To identify the compounds that activate HSR signaling, HSE-bla HeLa cell line (Invitrogen, Carlsbad, CA, USA) containing a beta-lactamase reporter gene under the control of the heat shock response elements was used to screen the Tox21 10K compound library.
# Tox21 Assay Protocol Summary: The CellSensor HSE-bla HeLa cells (Invitrogen, Carlsbad, CA, USA) were dispensed at 1500 cells/6uL/well into 1536-well black wall/clear bottom plates using a Multidrop combi (Thermo Fisher Scientific, Waltham, MA) dispenser. After the assay plates were incubated at 37 C and 5% CO2 overnight, 23 nL of compounds dissolved in DMSO, positive controls or DMSO only was transferred to the assay plate by a Pintool station (Kalypsys, San Diego, CA). The plates were incubated at 37 C for 5 h. After 1 uL of LiveBLAzerTM B/G FRET substrate was added using a Flying Reagent Dispenser (Beckman Coulter, Indianapolis, IN, USA), the plates were incubated at room temperature for 2.5 h, and fluorescence intensity was measured by an Envision plate reader (PerkinElmer, Shelton, CT).
# % is set by controls: 0 for no effect and ±100 for the full control effect.
row,SMILES,activation
1,Cc1cc(C)cc([N+](=O)[O-])c1,-0.0281% [at 81.1 µM]
2,Nc1cc(Cl)cc(S(=O)(=O)O)c1O,0.893% [at 81.1 µM]
3,CCCCC(=O)N(C)C,0.675%
4,CCCCC/C=C/CC(=O)OC,0.296%
5,C[N+](C)(C)CC(O)CCl (stereo not given),0.36% [at 81.1 µM]
6,CC(C)CCC(=O)CCC(C)C,-0.772%
7,O=C(Nc1cccc(C2=NCCN2)c1)Nc1cccc(C2=NCCN2)c1,-1.12% [at 29.1 µM]
8,C[C@H](CCC(=O)NCC(=O)O)[C@H]1CC[C@H]2[C@@H]3[C@H](O)C[C@@H]4C[C@H](O)CC[C@]4(C)[C@H]3C[C@H](O)[C@]12C,-1.58%
9,CCCCC[Si](OCC)(OCC)OCC,1.59%
10,C1CCN2C[C@@H]3C[C@@H](CN4CCCC[C@@H]34)[C@H]2C1,-0.553%
11,C=CCOCC(CO)(COCC=C)COCC=C,-1.38%
12,CC(=O)N1CCN(c2ccc(O)cc2)CC1,0.207%
13,BrC/C=C/CBr,-1.97% [at 29.1 µM]
14,CCCCCCCCCCCCCC(=O)OC,-0.298%
15,CC(=O)OC(C)c1ccccc1 (stereo not given),1.2%
16,CCCCCN(CCCOC)C(=O)C(CCC(=O)O)NC(=O)c1ccc(Cl)c(Cl)c1 (stereo not given),1.76%
17,CC1CCC(C(C)(C)S)C(=O)C1 (stereo not given),0.148%
18,CC(=O)OC[C@H]1O[C@@H](OC(C)=O)[C@H](OC(C)=O)[C@@H]1OC(C)=O,-0.437%
19,CC(C)CCO,-1.52%
20,CCCCOC(=O)C(C)OC(=O)CCC (stereo not given),-0.897%

row,SMILES,activation
1,CC(C)COC(=O)CCCCC(=O)OCC(C)C,-0.411%
2,C=C[C@@H](C)CCC=C(C)C,-1.2%
3,C=C[Si](C)(C)O[Si](C)(C)C=C,-1.23%
4,C=CCCCCCCCCCCC,-0.0554% [at 5.95 µM]
5,CCCCCCCCCCCCCCCCI,-1.96% [at 29.1 µM]
6,C=CCOc1c(Br)cc(Br)cc1Br,-1.62%
7,C[C@H](CCC(=O)O)[C@H]1CC[C@H]2[C@@H]3[C@H](O)C[C@@H]4C[C@H](O)CC[C@]4(C)[C@H]3C[C@H](O)[C@]12C,-0.306%
8,C=CC(C)(O)CC/C=C(\C)CC (stereo not given),1.27%
9,NS(=O)(=O)c1cc2c(cc1Cl)NC(C(Cl)Cl)NS2(=O)=O (stereo not given),-1.47%
10,Nc1nc(=O)n([C@@H]2O[C@H](CO)[C@@H](O)[C@@H]2F)cc1I,-0.32%
11,Nc1ccc(S(=O)(=O)Nc2ccccn2)cc1,-0.925%
12,F[Si-2](F)(F)(F)(F)F,-1.63%
13,Nc1c(NC/C=C\COc2cc(CN3CCCCC3)ccn2)c(=O)c1=O,-0.928% [at 29.1 µM]
14,C=CCOC(=O)c1ccc(C(=O)OCC=C)c(C(=O)OCC=C)c1,-1.12%
15,Cc1ccccc1OCC1CO1 (stereo not given),-0.629% [at 81.1 µM]
16,Oc1ccccc1Cc1ccccc1O,-0.118%
17,Cc1nc2ccccc2c(=O)o1,-1.22% [at 81.1 µM]
18,OC(CCN1CCCCC1)(c1ccccc1)c1ccccc1,-0.436%
19,CC(C)=CC(C)(C)C,-0.124%
20,NCCc1ccn[nH]1,0.325%
